Data as given in the supplement of paper PMC10849652.
Targets with a hit are over-represented here; the source holds about 8,800 in all. About 0.5% of all pairs of compound and target were hits. A number with no mark means an inactive call.

Columns and labels:
Test in all cases: log2 fold change, soluble protein after heating vs DMSO (PISA); higher = thermal stabilisation; K562 lysate, 10 uM; active = over 0.2 and 3.5 SD of the protein, either way, in both replicates (recomputed)
vemurafenib = compound: CCCS(=O)(=O)Nc1ccc(F)c(C(=O)c2c[nH]c3ncc(-c4ccc(Cl)cc4)cc23)c1F [vemurafenib]
Outline: (§1)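 A 30 min treatment with 10 μM compound was applied to crude K562 extract at 1 mg/mL protein in PBS pH 7.4 with 1 mM MgCl2. Heating for 3 min spanned 48°C-58°C, after which aliquots were pooled, adjusted to 0.5% NP-40 at 4°C and spun at 21,000xg for 90 min. TMTpro 16plex LC-MS/MS of the supernatant, with channel sums equalised, gave values recorded as log-two fold change in thermal stability against solvent controls, from duplicates.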

[1] = compound: CCCS(=O)(=O)Nc1ccc(F)c(C(=O)c2c[nH]c3ncc(Cl)cc23)c1F
Outline: as §1

barasertib = compound: CCN(CCCOc1ccc2c(Nc3cc(CC(=O)Nc4cccc(F)c4)[nH]n3)ncnc2c1)CCOP(=O)(O)O [barasertib]
Outline: as §1

[2] = compound: CC[C@@H]1C(=O)N(C)c2cnc(Nc3ccc(C(=O)NC4CCN(C)CC4)cc3OC)nc2N1C1CCCC1
Outline: as §1

volasertib = compound: CC[C@@H]1C(=O)N(C)c2cnc(Nc3ccc(C(=O)N[C@H]4CC[C@H](N5CCN(CC6CC6)CC5)CC4)cc3OC)nc2N1C(C)C [volasertib]
Outline: as §1

[3] = compound: CCn1c(C(=O)N(C2CC2)C2CC2)cc2c3c(ncn3C)c(Nc3cc(C)n(C)n3)nc21
Outline: as §1

[4] = compound: CCn1cc(-c2ccnc3[nH]c(-c4cccc(CN(C)C)c4)cc23)c(-c2ccc(NC(=O)N(C)C)cc2)n1
Outline: as §1

[5] = compound: CN1CCC(CNc2ccc3ncc(-c4cccc(OC(F)(F)F)c4)n3n2)CC1
Outline: as §1

saracatinib = compound: CN1CCN(CCOc2cc(OC3CCOCC3)c3c(Nc4c(Cl)ccc5c4OCO5)ncnc3c2)CC1 [saracatinib]
Outline: as §1

sotrastaurin = compound: CN1CCN(c2nc(C3=C(c4c[nH]c5ccccc45)C(=O)NC3=O)c3ccccc3n2)CC1 [sotrastaurin]
Outline: as §1

UniProt Q9NS87, sequence (Q9NS87 whole entry, looked up): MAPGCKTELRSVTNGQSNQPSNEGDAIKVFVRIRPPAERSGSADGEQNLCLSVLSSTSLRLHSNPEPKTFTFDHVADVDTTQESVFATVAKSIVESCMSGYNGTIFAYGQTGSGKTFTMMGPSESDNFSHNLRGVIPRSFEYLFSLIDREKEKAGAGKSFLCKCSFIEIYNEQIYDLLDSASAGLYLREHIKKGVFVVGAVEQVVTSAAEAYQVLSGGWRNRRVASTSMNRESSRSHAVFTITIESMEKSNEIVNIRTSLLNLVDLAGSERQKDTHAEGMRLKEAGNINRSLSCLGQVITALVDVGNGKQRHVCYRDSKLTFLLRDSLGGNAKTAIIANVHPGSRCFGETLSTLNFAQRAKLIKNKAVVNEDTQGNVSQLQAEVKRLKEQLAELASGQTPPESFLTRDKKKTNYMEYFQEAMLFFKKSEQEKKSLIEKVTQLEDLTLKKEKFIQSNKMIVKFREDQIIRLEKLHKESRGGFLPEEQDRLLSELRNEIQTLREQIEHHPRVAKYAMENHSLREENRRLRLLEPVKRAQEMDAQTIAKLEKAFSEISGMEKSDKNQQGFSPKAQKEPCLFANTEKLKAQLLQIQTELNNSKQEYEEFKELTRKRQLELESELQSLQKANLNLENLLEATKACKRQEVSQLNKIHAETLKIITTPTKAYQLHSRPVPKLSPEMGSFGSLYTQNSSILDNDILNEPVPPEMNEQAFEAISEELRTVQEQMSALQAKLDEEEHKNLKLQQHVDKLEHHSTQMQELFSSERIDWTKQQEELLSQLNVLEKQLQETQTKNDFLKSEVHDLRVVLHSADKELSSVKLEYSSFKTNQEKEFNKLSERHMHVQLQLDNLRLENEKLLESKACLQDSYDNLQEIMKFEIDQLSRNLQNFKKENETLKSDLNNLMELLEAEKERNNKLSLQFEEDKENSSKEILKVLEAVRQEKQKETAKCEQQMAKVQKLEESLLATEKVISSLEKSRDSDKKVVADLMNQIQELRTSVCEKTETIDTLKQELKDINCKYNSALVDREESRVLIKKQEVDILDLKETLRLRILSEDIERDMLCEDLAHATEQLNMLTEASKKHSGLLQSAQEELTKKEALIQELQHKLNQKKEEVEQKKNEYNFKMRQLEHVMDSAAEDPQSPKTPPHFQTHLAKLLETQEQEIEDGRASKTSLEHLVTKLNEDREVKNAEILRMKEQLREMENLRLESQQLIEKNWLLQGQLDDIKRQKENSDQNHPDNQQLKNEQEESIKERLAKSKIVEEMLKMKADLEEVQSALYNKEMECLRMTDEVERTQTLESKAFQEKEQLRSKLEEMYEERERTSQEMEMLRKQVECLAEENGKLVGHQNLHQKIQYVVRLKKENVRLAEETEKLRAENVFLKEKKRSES
UniProt Q9UBB5, sequence (Q9UBB5 whole entry, looked up): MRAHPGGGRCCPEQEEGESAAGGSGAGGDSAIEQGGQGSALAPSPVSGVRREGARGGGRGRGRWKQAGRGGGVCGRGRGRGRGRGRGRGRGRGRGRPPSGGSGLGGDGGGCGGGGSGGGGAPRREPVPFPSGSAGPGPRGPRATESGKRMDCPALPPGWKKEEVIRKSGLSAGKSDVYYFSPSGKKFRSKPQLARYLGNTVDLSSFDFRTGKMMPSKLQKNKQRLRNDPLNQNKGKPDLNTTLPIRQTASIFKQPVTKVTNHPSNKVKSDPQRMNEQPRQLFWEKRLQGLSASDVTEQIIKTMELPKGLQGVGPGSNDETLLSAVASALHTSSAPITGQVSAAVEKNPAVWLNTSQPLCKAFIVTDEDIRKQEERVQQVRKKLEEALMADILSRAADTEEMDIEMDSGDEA
UniProt Q5SRI9, sequence (Q5SRI9 whole entry, looked up): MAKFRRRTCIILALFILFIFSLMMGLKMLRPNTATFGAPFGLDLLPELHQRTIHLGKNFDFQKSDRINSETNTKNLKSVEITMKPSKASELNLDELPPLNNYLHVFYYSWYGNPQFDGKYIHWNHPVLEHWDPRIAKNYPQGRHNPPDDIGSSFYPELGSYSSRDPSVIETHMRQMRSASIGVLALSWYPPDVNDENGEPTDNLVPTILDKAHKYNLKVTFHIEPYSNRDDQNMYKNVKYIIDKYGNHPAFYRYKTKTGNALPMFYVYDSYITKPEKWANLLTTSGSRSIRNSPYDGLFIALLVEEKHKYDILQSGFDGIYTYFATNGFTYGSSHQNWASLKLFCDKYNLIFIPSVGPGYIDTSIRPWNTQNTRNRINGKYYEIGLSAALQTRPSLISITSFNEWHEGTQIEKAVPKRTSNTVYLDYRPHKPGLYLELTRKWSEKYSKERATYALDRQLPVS
UniProt Q71F56, sequence (Q71F56 whole entry, looked up): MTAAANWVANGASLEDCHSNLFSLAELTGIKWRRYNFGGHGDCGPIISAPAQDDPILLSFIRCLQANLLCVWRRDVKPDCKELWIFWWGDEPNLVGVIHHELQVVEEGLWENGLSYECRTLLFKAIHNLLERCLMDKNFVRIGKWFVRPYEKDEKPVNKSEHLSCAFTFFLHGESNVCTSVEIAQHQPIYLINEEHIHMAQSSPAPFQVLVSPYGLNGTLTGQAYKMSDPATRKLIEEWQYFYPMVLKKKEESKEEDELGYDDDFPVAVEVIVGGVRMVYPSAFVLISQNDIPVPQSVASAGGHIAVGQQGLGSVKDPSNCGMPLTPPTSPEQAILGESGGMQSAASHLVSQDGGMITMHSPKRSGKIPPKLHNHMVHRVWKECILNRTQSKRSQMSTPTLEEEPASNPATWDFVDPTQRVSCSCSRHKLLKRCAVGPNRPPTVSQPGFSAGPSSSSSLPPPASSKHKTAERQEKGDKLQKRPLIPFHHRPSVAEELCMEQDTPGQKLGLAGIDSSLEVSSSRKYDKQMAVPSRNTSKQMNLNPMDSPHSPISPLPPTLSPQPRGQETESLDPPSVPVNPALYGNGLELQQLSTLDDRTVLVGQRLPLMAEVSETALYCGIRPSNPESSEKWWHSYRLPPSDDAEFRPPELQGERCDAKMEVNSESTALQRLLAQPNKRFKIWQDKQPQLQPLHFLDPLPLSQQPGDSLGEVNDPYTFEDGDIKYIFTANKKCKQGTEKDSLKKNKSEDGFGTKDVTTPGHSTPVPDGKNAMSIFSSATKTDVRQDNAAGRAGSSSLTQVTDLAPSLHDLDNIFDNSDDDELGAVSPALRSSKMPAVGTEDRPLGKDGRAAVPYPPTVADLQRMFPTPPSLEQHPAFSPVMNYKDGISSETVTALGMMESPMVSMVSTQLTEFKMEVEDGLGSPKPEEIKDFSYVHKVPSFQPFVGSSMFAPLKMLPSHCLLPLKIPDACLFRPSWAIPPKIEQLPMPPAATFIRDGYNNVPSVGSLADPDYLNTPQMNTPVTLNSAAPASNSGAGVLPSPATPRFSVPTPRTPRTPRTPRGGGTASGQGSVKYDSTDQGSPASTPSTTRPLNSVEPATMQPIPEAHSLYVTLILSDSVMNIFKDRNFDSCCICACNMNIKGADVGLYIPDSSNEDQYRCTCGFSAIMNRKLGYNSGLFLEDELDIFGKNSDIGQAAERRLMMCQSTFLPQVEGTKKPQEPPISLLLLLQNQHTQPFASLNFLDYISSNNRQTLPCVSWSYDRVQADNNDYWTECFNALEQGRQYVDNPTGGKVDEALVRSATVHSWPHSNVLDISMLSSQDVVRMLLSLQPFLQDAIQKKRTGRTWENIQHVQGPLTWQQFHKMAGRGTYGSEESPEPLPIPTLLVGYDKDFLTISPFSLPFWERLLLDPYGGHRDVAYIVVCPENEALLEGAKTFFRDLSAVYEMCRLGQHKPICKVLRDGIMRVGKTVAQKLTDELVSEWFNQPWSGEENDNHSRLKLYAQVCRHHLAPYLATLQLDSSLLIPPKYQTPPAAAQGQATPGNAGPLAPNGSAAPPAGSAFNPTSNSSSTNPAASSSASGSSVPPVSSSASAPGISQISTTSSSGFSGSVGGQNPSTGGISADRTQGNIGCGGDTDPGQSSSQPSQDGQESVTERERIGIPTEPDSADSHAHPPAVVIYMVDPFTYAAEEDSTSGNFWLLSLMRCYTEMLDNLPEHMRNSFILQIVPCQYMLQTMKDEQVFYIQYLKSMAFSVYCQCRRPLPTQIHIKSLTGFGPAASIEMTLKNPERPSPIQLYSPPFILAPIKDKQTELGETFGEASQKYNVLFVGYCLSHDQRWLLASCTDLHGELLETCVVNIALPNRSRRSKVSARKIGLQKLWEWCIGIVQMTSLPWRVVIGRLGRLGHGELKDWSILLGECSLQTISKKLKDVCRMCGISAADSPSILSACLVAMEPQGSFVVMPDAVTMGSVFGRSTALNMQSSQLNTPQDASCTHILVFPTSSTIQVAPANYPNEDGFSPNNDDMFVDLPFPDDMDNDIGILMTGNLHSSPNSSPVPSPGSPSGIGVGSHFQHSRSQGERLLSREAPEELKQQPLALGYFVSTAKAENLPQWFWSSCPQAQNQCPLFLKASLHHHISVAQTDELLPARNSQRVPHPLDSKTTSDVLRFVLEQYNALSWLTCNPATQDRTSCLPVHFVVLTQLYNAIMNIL
UniProt P07948, sequence (P07948 whole entry, looked up): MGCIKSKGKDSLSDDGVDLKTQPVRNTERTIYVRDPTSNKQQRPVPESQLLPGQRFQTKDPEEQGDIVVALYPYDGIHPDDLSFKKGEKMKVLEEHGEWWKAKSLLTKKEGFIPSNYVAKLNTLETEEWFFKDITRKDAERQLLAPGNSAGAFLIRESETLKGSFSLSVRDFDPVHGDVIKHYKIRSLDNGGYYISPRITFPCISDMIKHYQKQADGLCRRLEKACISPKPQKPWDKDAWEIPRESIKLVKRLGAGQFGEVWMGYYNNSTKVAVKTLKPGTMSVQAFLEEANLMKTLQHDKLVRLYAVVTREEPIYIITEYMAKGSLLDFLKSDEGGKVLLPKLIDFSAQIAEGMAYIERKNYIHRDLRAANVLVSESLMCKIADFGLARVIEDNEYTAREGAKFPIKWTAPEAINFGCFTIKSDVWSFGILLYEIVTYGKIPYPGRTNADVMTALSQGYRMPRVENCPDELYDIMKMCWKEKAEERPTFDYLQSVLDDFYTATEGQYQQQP
UniProt Q13015, sequence (Q13015 whole entry, looked up): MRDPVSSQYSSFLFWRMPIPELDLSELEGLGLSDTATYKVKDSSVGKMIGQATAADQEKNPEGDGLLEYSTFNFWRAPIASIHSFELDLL

Row | Target | log2 fold change (vemurafenib) | log2 fold change [1] | log2 fold change (barasertib) | log2 fold change [2] | log2 fold change (volasertib) | log2 fold change [3] | log2 fold change [4] | log2 fold change [5] | log2 fold change (saracatinib) | log2 fold change (sotrastaurin)
1 | MAP1S (UniProt Q66K74) | -0.004 | 0.041 | 0.002 | -0.035 | -0.024 | -0.01 | -0.056 | -0.022 | 0.038 | 0.037
2 | MRPL12 (UniProt P52815) | 0.01 | -0.026 | 0.181 | 0.036 | 0.103 | -0.019 | -0.412 (active) | -0.032 | 0.004 | 0.015
3 | KPNA4 (UniProt O00629) | -0.003 | 0.017 | -0.089 | 0.048 | 0.026 | -0.022 | -0.318 (active) | 0.103 | -0.032 | 0.03
4 | MLLT11 (UniProt Q13015) | -0.054 | -0.048 | 0.143 | -0.199 | 0.1 | 0.05 | -0.01 | -0.049 | 0.118 | -0.04
5 | METTL2A (UniProt Q96IZ6) | 0.073 | 0.058 | 0.023 | -0.046 | -0.015 | -0.011 | 0.06 | -0.113 | -0.004 | 0.011
6 | MAP4 (UniProt P27816) | 0.01 | -0.017 | -0.016 | 0.064 | 0.033 | -0.022 | -0.042 | 0.036 | -0.009 | -0.027
7 | MICU1 isoform 3 (UniProt Q9BPX6) | -0.055 | -0.004 | 0.094 | 0.002 | -0.005 | 0.091 | 0.234 (active) | -0.422 (active) | 0.006 | 0.044
8 | LIMS1 isoform 3 (UniProt P48059) | -0.055 | -0.006 | 0.014 | 0.008 | 0.024 | -0.002 | -0.005 | 0.045 | 0.014 | -0.162
9 | MANEA (UniProt Q5SRI9) | 0.035 | -0.019 | -0.071 | -0.001 | -0.084 | 0.005 | -0.627 (active) | 0.254 | -0.059 | -0.019
10 | MAP2K3 isoform 3 (UniProt P46734) | 0.065 | -0.042 | 0.032 | -0.125 | 0.07 | -0.063 | 0.191 | 0.04 | 0.113 | -0.008
11 | MBD2 (UniProt Q9UBB5) | -0.014 | 0.016 | -0.009 | 0.059 | -0.021 | 0.073 | -0.005 | -0.007 | -0.036 | -0.089
12 | LYN (UniProt P07948) | 0.285 | 0.05 | 0.258 | -0.067 | -0.134 | 0.004 | -0.012 | 0.233 | 0.605 | -0.045
13 | MAP3K4 (UniProt Q9Y6R4) | 0.006 | 0.007 | 0.107 | 0.145 | 0.167 | 0.012 | 0.047 | 0.015 | 0.005 | -0.014
14 | MED13L (UniProt Q71F56) | -0.043 | -0.012 | 0.028 | 0.01 | -0.058 | 0.038 | -0.023 | 0.064 | -0.037 | -0.018
15 | LARP4B (UniProt Q92615) | -0.014 | 0.011 | -0.033 | -0.029 | -0.042 | 0.08 | -0.116 | 0.038 | 0.011 | -0.019
16 | MOSPD2 (UniProt Q8NHP6) | 0.003 | 0.008 | -0.007 | 0.158 | -0.014 | 0.039 | -0.054 | 0.004 | 0.043 | 0.076
17 | KIF2A isoform 4 (UniProt O00139) | -0.006 | 0 | -0.014 | -0.117 | -0.032 | 0.042 | -0.013 | 0.009 | 0.021 | 0.023
18 | KLC2 (UniProt Q9H0B6) | 0.066 | 0.042 | 0.042 | -0.043 | -0.074 | -0.009 | -0.015 | -0.069 | 0.008 | -0.016
19 | LDAH isoform 2 (UniProt Q9H6V9) | 0.077 | 0.125 | 0.018 | 0.003 | -0.036 | -0.004 | -0.013 | -0.018 | 0.016 | -0.01
20 | MED14 (UniProt O60244) | -0.078 | 0.003 | 0.015 | -0.084 | -0.023 | 0.008 | -0.008 | 0.009 | -0.001 | 0.008
21 | LPCAT1 (UniProt Q8NF37) | -0.009 | 0.07 | 0.012 | 0.037 | 0.097 | -0.072 | -0.39 (active) | 0.099 | 0.079 | 0.032
22 | MPI (UniProt P34949) | 0.013 | 0.007 | 0.008 | 0.014 | -0.02 | -0.011 | 0.149 | -0.067 | -0.028 | 0.025
23 | KIF15 (UniProt Q9NS87) | -0.01 | 0.045 | 0.016 | -0.018 | -0.053 | 0.036 | 0.006 | -0.036 | 0.019 | 0
24 | MAPKAPK5 (UniProt Q8IW41) | -0.111 | -0.11 | -0.013 | -0.009 | -0.052 | 0.031 | 0.017 | -0.02 | -0.009 | -0.068
25 | LARS (UniProt Q9P2J5) | -0.005 | 0.006 | 0.006 | -0.069 | -0.063 | 0.045 | 0.008 | -0.058 | -0.023 | -0.002
26 | LSG1 (UniProt Q9H089) | -0.056 | 0.046 | 0.037 | -0.084 | -0.065 | -0.01 | -0.124 | 0.064 | 0.043 | 0.024
27 | MORC2 (UniProt Q9Y6X9) | 0.049 | 0.01 | 0.054 | 0.022 | 0.002 | -0.006 | -0.041 | 0.008 | 0.042 | 0.037
28 | MAST4 (UniProt O15021) | -0.085 | -0.049 | 0.051 | -0.126 | -0.017 | 0.121 | -0.204 | 0.059 | -0.001 | -0.015
29 | MMS19 isoform 8 (UniProt Q96T76) | 0.064 | 0.006 | 0.029 | -0.061 | -0.114 | 0.002 | -0.005 | -0.051 | 0 | 0.026
30 | MAP2K7 isoform 4 (UniProt O14733) | 0.073 | 0.087 | -0.02 | 0.016 | -0.04 | 0.042 | 0.004 | -0.02 | 0.032 | 0.02
